Test results taken from PubChem BioAssay (NCI).
Values joined by “and” are separate entries in the source; they are usually repeats but may differ in a detail not shown here. Identical values can stand only once. The panel holds about 83,000 compounds, 20% with a hit somewhere; the sample as a whole holds those more often.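 A percent growth of 40 corresponds to 60% growth inhibition; 0 means no net growth; -100 means all cells died. Active threshold: below 10.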 Unmarked numbers belong to inactive results. Active and inactive are the calls of the source.

test system: MDA-MB-468 breast; assay: NCI-60 one-dose screen, 48 h (100 = growth as untreated, 0 = no growth, -100 = all killed); settings: 10 µM unless noted

Compound	growth
Nc1cc(O)cc(O)c1	107%
CC[C@@H](C[C@H](CCO)c1ccccc1)c1cc2ccccc2o1	107%
CCc1nc2ccc(Cc3ccc(C(=O)NO)cc3)cc2c(=O)n1CCc1ccccc1	-65.1% (active)
CCCCCCCCn1ccc2cc(NC(=O)Cn3cc(CN4CCCCCC4)nn3)ccc21	-67.2% (active)
CCN(CC)C(=O)C1=C(C)NC(=O)NC1c1ccc2c(c1)OCO2 (stereo not given)	112%
CCOC(=O)c1sc(-c2ccc(OS(=O)(=O)c3cccs3)c(C=O)c2)nc1C	-15.4% (active)
COc1cc2ccccc2cc1C(=O)NC(=S)Nc1ccc(-c2nc3ccccc3[nH]2)cc1	90.2%
Cc1ccc(Sc2ccccc2N)cc1	81.2%
Cc1cccc(-c2nc(Nc3ccc4ncsc4c3)c3ccccc3n2)n1	72.3%
Nc1nc(N)c(NC(=O)CNc2ccc(C(=O)O)cc2)c(N)n1	98.6%
O=C1C2=C(C(=O)c3c(O)ccc(O)c31)N(c1cccnc1)Cc1ccccc1O2	-6.39% (active)
CC1(C)CCC(=NNC(N)=S)CC1	103%
O=C(N/N=C/c1ccccc1O)c1ccccc1Nc1ccnc(C(F)(F)F)c1	-18.4% (active)
CCCCCCCCCC(=O)NC(C)(C)C(=O)N1CCC[C@H]1C(=O)N[C@@H](CC(C)C)C(=O)N[C@@](C)(CC)C(=O)N[C@@H](CCC(N)=O)C(=O)N[C@H](CCC(N)=O)C(=O)NC(C)(C)C(=O)NC(C)(C)C(=O)N[C@@H](CCC(N)=O)C(=O)N[C@H](CC(C)C)C(=O)N[C@H](CO)CC(C)C	-94.3% (active) and -88.5% (active)
N#CC1=C(N)Oc2c(cnn2-c2ccc([N+](=O)[O-])cc2[N+](=O)[O-])C1c1ccccc1 (stereo not given)	87.7%
COC(=O)c1cc2oc(/C=N/NC(=O)c3cc4oc(-c5cccc(C(F)(F)F)c5)cc4[nH]3)cc2n1Cc1ccccc1	106%
S=C1CC(=S)NC(=S)N1	95.8%
Cc1ccc(S(=O)(=O)N2CCc3ccccc3CC2)cc1	-4.8% (active)
O=C(Nc1cn[nH]c1-c1nc2ccc(CN3CCOCC3)cc2[nH]1)NC1CC1	25.5%
CCOC(=O)c1ccc(N/C=C/C(=O)c2ccccc2)cc1	98.9%

Compound	growth
CCOC(=O)C/C(=N\Nc1cc(=O)[nH]c2ccc(Br)cc12)C(=O)OCC	99.3%
O=C1C(Cl)=C(NCCN2CCOCC2)C(=O)c2ncccc21	-74.1% (active)
COc1ccc(-c2nc3cccc(O)c3c(=O)n2Cc2ccccc2)cc1COc1ccc(NC(C)=O)cc1	71.9% [3 µM]
COc1cc(F)c(F)c(Nc2ccc(I)cc2F)c1NS(=O)(=O)C1(C[C@H](O)CO)CC1	67.4%
COc1ccc(-c2cc(-c3cn(-c4cccc(Cl)c4)nc3-c3ccc(OC)cc3)on2)cc1	88.9%
CSCC[C@@H]1C(=O)N(C)[C@H](C(C)(C)C)N1C(=O)c1ccccc1	105%
Cc1c(C(=O)NC(Cc2ccccc2)C(O)C(=O)NCc2ccc(F)cc2)[nH]c2ccccc2c1=O (stereo not given)	99.4%
CCOC(=O)c1c(Nc2ccccc2)nn2c(N)c(C#N)c(-c3ccc(Cl)cc3)nc12	76.8%
O=C1Nc2ccccc2/C1=C/c1cn(C(=O)c2c(Cl)cccc2Cl)c2ccccc12	32.7%
CC(C)CCSc1nc(-c2ccc(F)cc2)c(C#N)c(N2CCN(C)CC2)n1	98.3%
Cc1cc2nc(CC(=O)c3ccccc3)c(=O)[nH]c2cc1C	103%
CC(=O)OCC1OC(OC2=C(CC=C(Cl)Cl)C(=O)c3ccccc3C2=O)C(OC(C)=O)C(OC(C)=O)C1OC(C)=O (stereo not given)	-61.7% (active)
O=C1CC(c2ccc3c(c2)OCO3)c2ncn(-c3ccc(Cl)cc3)c2N1 (stereo not given)	13%
CN(c1ccccc1)c1ncnc2c1ncn2C	113%
CCOC(=O)N1C/C(=C/c2ccc(Cl)cc2)C(=O)/C(=C/c2ccc(Cl)cc2)C1	33.1%
O=C(O)CCN1CCN(c2cccc(Cl)c2)CC1	103%
Nc1c(C(=O)Nc2cccc(Br)c2)sc2nc3c(cc12)C(O)CCC3 (stereo not given)	29.8%
CCCCn1sc(=O)n(Cc2ccc(CNC(=O)OCc3ccc4c(Br)cc(Br)c(O)c4n3)cc2)c1=O	27.3%
CCSc1nc(Cl)c(C#N)c(-c2ccc(F)cc2)n1	84.2%
CCc1nc2cc(/C=C/C(=O)NO)c(F)cc2c(=O)n1CCc1ccccc1	-32.9% (active)
